IMPase cell inh: cell-permeable inhibitors of inositol monophosphatase (IMPase); 120,000 tested, under 10 active; inhibition (IP1 accumulation), % at 46.1 µM; CHO-M1 cells, IP1 accumulation, HTRF TR-FRET ratio; active = well fitted curve in the direction sought with a large enough effect in the signal ratio, not every such curve was filed as active; inconclusive = small, poorly fitted or top-dose-only effect, or a change in a side signal; inactive = no such curve, though single readings can be large or run the other way; the % refers to the signal ratio;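 also: cells stimulated with carbachol in lithium chloride buffer; plate controls were DMSO basal wells for no effect and reference inhibitor wells for full effect; higher means more IMPase inhibition seen as more IP1 and lower FRET ratio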
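Carbachol-driven Gq signalling in CHO-M1 cells (2000/well) generates IP1. Compounds that block IMPase raise IP1 and so reduce the FRET signal from Eu-anti-IP1 and d2-IP1 after a 10 min room-temperature lysis.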
ALOX12 inhib: inhibitors of human 12-lipoxygenase (ALOX12); P18054; purified 12-hLO, xylenol orange hydroperoxide absorbance; Potency, µM (series often up to 57.1 µM), for inactives: top-dose activity change, negative = inhibition, most hits filed as inhibitors; hit rate 0.12% among 150,000; also: potency is read from the fitted curve at half-maximal effect; nearly all actives have a fitted effect of over 55% in size
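Hydroperoxide output read as Fe(III)-xylenol orange absorbance, 573-to-405 nm ratio, after 30 min reaction with 40 uM arachidonic acid. Enzyme: 150 nM purified human 12hLO, 15 min compound preincubation; 25 mM Hepes pH 7.0, room temperature.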
NPSR antagonist: blocks cAMP signaling of the human neuropeptide S receptor | Q6W5P4 | CHO-NPSR cells, cAMP TR-FRET, antagonist mode | Potency, µM (titrated, usually from 38.3 µM), for the others: at the highest dose activity change, negative = inhibition, usual class: inhibitors | hit rate 1% among 220,000 | AID 1461; also: potency is read from the fitted curve at half-maximal effect; nearly all actives have a fitted effect of over 50% in size
Target sequence (Q6W5P4 whole entry, looked up): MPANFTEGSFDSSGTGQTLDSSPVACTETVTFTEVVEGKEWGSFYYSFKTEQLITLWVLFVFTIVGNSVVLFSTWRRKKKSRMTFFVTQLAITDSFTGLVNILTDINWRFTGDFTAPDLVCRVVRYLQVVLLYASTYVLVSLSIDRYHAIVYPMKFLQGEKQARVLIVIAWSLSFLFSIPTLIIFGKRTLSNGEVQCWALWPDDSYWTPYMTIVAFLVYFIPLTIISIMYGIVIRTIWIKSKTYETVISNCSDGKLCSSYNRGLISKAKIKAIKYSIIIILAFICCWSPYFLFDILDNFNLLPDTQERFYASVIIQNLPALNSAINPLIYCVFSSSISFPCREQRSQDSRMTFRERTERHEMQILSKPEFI
IMPase Li inh: membrane-permeable IMPase blocker, potentiated with lithium | CHO-M1 cells, IP1 TR-FRET (IP-One), carbachol + lithium | Potency, µM (series often up to 59.4 µM), for inactives: at the top dose activity, negative = IMPase inhibition, actives largely listed as inhibitors | hit rate 0.35% among 210,000 | AID 1457;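 also: IP1 builds up when IMPase is blocked and the TR-FRET signal falls; potency is read from the fitted curve at half-maximal effect; plate controls were basal vehicle for no effect and high inhibitor control for full effect; nearly all actives have a fitted effect of over 50% in size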
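Steps: plate 2000 CHO-M1 cells per well and culture 16–30 h; add compound and lithium; incubate 30 min, 37C; add d2-IP1 tracer and Eu cryptate anti-IP1 antibody in lysis buffer; read after 10 min at room temperature.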
HPGD inh: HPGD (human) dehydrogenase inhibition; Potency, µM, for inactives: at the highest dose activity change, negative = inhibition, most hits filed as inhibitors; P15428; hit rate 4.3% among 150,000; purified HPGD, NADH fluorescence kinetic, PGE2 substrate; active = well fitted inhibition curve with a large enough effect, not every such curve was filed as active; inconclusive = small, poorly fitted or top-dose-only effect, or another doubt; inactive = no such curve, though single readings can be large or run the other way; also: potency is read from the fitted curve at half-maximal effect
Target sequence (P15428 whole entry, looked up): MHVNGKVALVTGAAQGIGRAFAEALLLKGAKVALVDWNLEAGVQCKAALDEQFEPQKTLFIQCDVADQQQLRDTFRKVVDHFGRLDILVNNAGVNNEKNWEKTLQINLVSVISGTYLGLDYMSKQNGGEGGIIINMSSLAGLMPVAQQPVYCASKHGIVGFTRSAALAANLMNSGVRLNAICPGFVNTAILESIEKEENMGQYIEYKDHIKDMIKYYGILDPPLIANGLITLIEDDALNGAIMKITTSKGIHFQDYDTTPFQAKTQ
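NADH formation kinetics: reaction with 30 uM PGE2 and 1 mM NAD+ (final), 20 nM enzyme, Tris-HCl pH 8 with Tween 20, after 15 min compound preincubation at room temperature. Fluorescence change, last versus first of five reads.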
ALDH1A1 block: blocks purified human ALDH1A1 activity. Purified ALDH1A1, NADH fluorescence, propionaldehyde substrate. hit rate 7.3% among 220,000. Potency, µM (series often up to 75.3 µM), inactives show at the highest dose activity, negative = inhibition, usual class: inhibitors. P00352; active = well fitted inhibition curve with a large enough effect, not every such curve was filed as active; inconclusive = small, poorly fitted or top-dose-only effect, or another doubt; inactive = no such curve, though single readings can be large or run the other way;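 also: potency is read from the fitted curve at half-maximal effect; plate controls were no enzyme wells and a reference inhibitor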
The depositor's hits bear a star; ? = inconclusive; . = not tested or not shown; ! = repeats disagree; [ ] = dose if it differs, or a comment. Rows were chosen to be rich in hits. Some 8.9% of all compounds tested hit in one or more screens of this group. Unless noted, calls follow the shape of the dose curve; as a rule, active = well fitted curve in the direction sought with a large enough effect; inconclusive = small, poorly fitted or top-dose-only effect, or another doubt; inactive = no such curve, though single readings can be large; an effect the other way counts as inactive or inconclusive. Unless noted, % is scaled to controls: 0 for no effect and ±100 for the full control effect.

SMILES	IMPase cell inh	ALOX12 inhib	NPSR antagonist	IMPase Li inh	HPGD inh	ALDH1A1 block
COc1cccc(CN2CCN(C(=O)COc3ccc4ccccc4c3)CC2)c1	5	-3%	-21%[46.1 µM]	-19%[38.3 µM]	-7%	25µM*
COc1ccc(OC)c2c1CCC1NCCOC21 (stereo unspecified)	.	-2%	8%	3%	-2%	-1%
O=[N+]([O-])c1cccc(O)c1	.	-2%	.	4%	-10%	?
Oc1ccc(Cl)cc1Cc1ccccc1	.	-9%	.	0%	10µM*	-5%
O=C(O)CCn1cc(C=C2C(=O)NC(=S)NC2=O)c(-c2ccccc2)n1	.	.	12%	-3%	.	1.1µM*
Cn1c(O)c(C(=Nc2ccccc2)SCc2ccccc2Cl)c(=O)n(C)c1=O	.	.	-45%	.	.	.
COc1ccc(C=C2C(=O)N(C)C(=O)N(C)C2=O)cc1CSc1ccccn1	5	-6%	-22%[46.1 µM]	14%[38.3 µM]	25µM*	3.2µM*
O=C(c1cc2c(s1)CCCC2)N1CCC2(CC1)OCCO2	-1	1%	-11%[46.1 µM]	17%[38.3 µM]	25µM*	11µM*
COc1ccccc1N1CCN(Cc2ccccc2Cl)CC1	6	-20%	-10%[46.1 µM]	24%[38.3 µM]	-2%	-2%
C1CC2OC2CC1C1CO1 (stereo unspecified)	.	-1%	.	1%	-7%	-6%
COc1cc(/C=C(/C)[N+](=O)[O-])ccc1OCc1ccccc1Cl	.	-1%	?	18%	10µM*	2.8µM*
O=C1NC(=O)N(Cc2ccc(F)cc2)C(=O)/C1=C\c1ccc([N+](=O)[O-])s1	.	.	-15%	.	.	.
CC(C)[C@H]1C(=O)N2CCC[C@H]2[C@]2(O)O[C@](NC(=O)[C@@H]3C=C4c5cccc6[nH]cc(c56)C[C@H]4N(C)C3)(C(C)C)C(=O)N12	.	-10%	1µM*	20%	?	?
CC[C@@]1(c2ccc(N)cc2)CCC(=O)NC1=O	-5[20.6 µM]	-2%[25.6 µM]	.	4%	-11%	2%[20.9 µM]
O=C1NC(=O)N(Cc2ccco2)C(=O)/C1=C\c1cccn1CCOc1ccc(Cl)cc1	9	-27%	?	20%	-22%	-3%
C=CCN1C(=O)NC(=O)/C(=C/c2cc3c4c(c2)CCCN4CCC3)C1=O	.	-4%	-6%	6%	14µM*	0.89µM*
COc1ccc(NC(=S)NCCN2CCOCC2)cc1	.	.	7%	-2%	.	1.3µM*
C=CCN1CC[C@]23CCCCC2[C@H]1Cc1ccc(O)cc13 (stereo partly specified)	.	.	4%[46.1 µM]	10%	-1%	0%
O=P(NS(=O)(=O)c1ccc(Cl)cc1)(Oc1ccccc1)Oc1ccccc1	-7	0%	-3%[46.1 µM]	7%	-14%	-2%
O=C(c1ccc2c(c1)ncn2C1CCCCCC1)N1CCC2(CC1)OCCO2	4	-3%	-1%[46.1 µM]	-5%[38.3 µM]	14µM*	-13%
C(=NCCN1CCOCC1)=NC1CCCCC1	.	-5%[11.4 µM]	.	-11%	-4%	7%[13.5 µM]
O=C(c1csc2c1CCCCC2)N1CCC2(CC1)OCCO2	1	-5%	-4%[46.1 µM]	-12%[38.3 µM]	?	8.9µM*
Cc1ccc(CN2C3CCCC2CC(NC(=O)Nc2cccc(F)c2)C3)cc1 (stereo unspecified)	.	.	14%	23%	.	1%
CN1Cc2ccccc2[C@@H]2c3cccc4[nH]cc(c34)C[C@H]21	15	-2%	.	9%	-27%	16µM*!
S=C(S)N1CCCC1	-4	?	?	15%	10µM*	0.79µM*
SMILES	IMPase cell inh	ALOX12 inhib	NPSR antagonist	IMPase Li inh	HPGD inh	ALDH1A1 block
CN=C=O	.	0%	.	-2%	-11%	-1%
O=C(CNC(=O)c1cccs1)NCC(=O)OCC(=O)c1ccc([N+](=O)[O-])cc1	.	.	12%	3%	.	2.2µM*
Nc1ccc2c3c(cccc13)CC2	-3	-20%	2%[46.1 µM]	3%[38.3 µM]	?	?
CN1C(=O)/C(=C\N2CCc3ccccc32)C(=O)NC1=S	.	-4%	-1%	-3%	-13%	?
O=C1NC(=O)N(c2ccccc2)C(=O)/C1=C/c1ccc(Sc2ccccc2)o1	-6	3%	10µM*	31%[38.3 µM]	-18%	0%
Oc1c(Cl)c(Cl)c(Cl)c(Cl)c1Cl	.	-9%	.	5%	.	18µM*!
c1csc(CN2CC[C@@]3(CCCNC3)C2)n1	.	2%	.	5%	-13%	22µM*
COc1ccccc1-n1c(-c2ccoc2)nc2ccccc2c1=O	-1	0%	1%[46.1 µM]	0%[38.3 µM]	-11%	?
C=CCN1C(=O)NC(=O)/C(=C/c2cnc(SC)nc2)C1=O	4	-7%	?	6%[38.3 µM]	-4%	1%
CC1CCN(CC(=O)c2ccc3c(c2)OCCO3)CC1	.	.	14%	7%	.	7.9µM*
NC(=O)c1ncn([C@H]2O[C@@H](CO)[C@@H](O)[C@@H]2O)n1	-3[20.6 µM]	3%[25.6 µM]	.	-1%	-4%	-5%[20.9 µM]
N#CC(c1ccccc1)N1CCOCC1 (stereo unspecified)	.	.	-10%	.	.	7%
CCN(CC)CCCNC(=O)c1c(O)c2ccccc2n(Cc2ccccc2)c1=O	1	-4%	5%[46.1 µM]	-5%[38.3 µM]	-7%	3%
C/C=C1\C[N@@+]2(C)CC[C@@]34C(=C(C=O)[C@H]1C[C@H]32)Nc1ccccc14	-2[20.6 µM]	-6%[25.6 µM]	.	0%	16µM*	?
Clc1ccc(C2=CCC[C@H]3CC[C@@H]2N3)cn1	10	1%	.	13%	-14%	10µM*
N#CC(Cl)Cl	.	-4%	.	7%	-10%	18µM*
CC(C)(C)NC[C@@H](O)COc1cccc2[nH]c(C#N)cc12	2	-10%	.	16%	-2%	3%
CC(=O)[C@@H]1CC[C@@H]2[C@@H]3CCC4=CC(=O)CC[C@@]4(C)[C@H]3CC[C@]21C	1[20.6 µM]	-4%[25.6 µM]	.	1%	0%	-6%[20.9 µM]
C[CH2][Hg][S]c1ccccc1C(=O)O	.	?	.	14%	0.28µM*	0.18µM*
CCCCN=Cc1c(O)n(-c2c(C)cc(C)cc2C)c(=O)[nH]c1=O	-2	5%	-2%[46.1 µM]	26%[38.3 µM]	-2%	1%
CCCc1cc2c(n1Cc1ccc(C)cc1)C(C)C1CN(C(=O)c3ccccc3)C(C)(C(=O)OC)C21 (stereo unspecified)	.	-9%	.	6%	-20%	?
CN1C(=O)C(=Cc2c(OCc3cnc(Cl)s3)ccc3ccccc23)C(=O)N(C)C1=O	.	.	-48%	25%	.	2.2µM*
CC(C)n1c(O)c(C=NCc2ccccc2)c(=O)[nH]c1=S	.	.	14%	.	.	-10%
N#CC(C#N)=NNc1ccc([N+](=O)[O-])cc1	.	.	4µM*	.	.	.

Source: PubChem BioAssay
